Measured values as given in PubChem BioAssay (NCI).
About 83,000 compounds went through this panel and 20% of them were active in at least one assay; those are over-represented in the sample as a whole.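 For each line, cells grew in 96-well plates with the test compound present at a single concentration for 48 hours.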 A number with no mark means an inactive call. The source made the active and inactive calls. Rule for the calls: active = growth percent below 10; inactive = the rest.

Columns and labels:
Assay in all cases: NCI-60 one-dose screen, 48 h (100 = growth as untreated, 0 = no growth, -100 = all killed)
EKVX NSCLC = conditions: 10 µM unless noted
SN12C renal = conditions: 10 µM unless noted
UO-31 renal = conditions: 10 µM unless noted
TK-10 renal = conditions: 10 µM unless noted
ACHN renal = conditions: 10 µM unless noted
CAKI-1 renal = conditions: 10 µM unless noted
A498 renal = conditions: 10 µM unless noted
CCRF-CEM leukemia = conditions: 10 µM unless noted
MOLT-4 leukemia = conditions: 10 µM unless noted
SR leukemia = conditions: 10 µM unless noted
OVCAR-8 ovarian = conditions: 10 µM unless noted
OVCAR-5 ovarian = conditions: 10 µM unless noted
OVCAR-4 ovarian = conditions: 10 µM unless noted
SK-OV-3 ovarian = conditions: 10 µM
IGROV1 ovarian = conditions: 10 µM unless noted
OVCAR-3 ovarian = conditions: 10 µM unless noted
HS 578T breast = conditions: 10 µM unless noted
NCI/ADR-RES ovarian = conditions: 10 µM unless noted
RPMI-8226 leukemia = conditions: 10 µM

| Compound | growth (EKVX NSCLC) [%] | growth (SN12C renal) | growth (UO-31 renal) | growth (TK-10 renal) | growth (ACHN renal) | growth (CAKI-1 renal) | growth (A498 renal) | growth (CCRF-CEM leukemia) | growth (MOLT-4 leukemia) | growth (SR leukemia) | growth (OVCAR-8 ovarian) | growth (OVCAR-5 ovarian) | growth (OVCAR-4 ovarian) | growth (SK-OV-3 ovarian) | growth (IGROV1 ovarian) | growth (OVCAR-3 ovarian) | growth (HS 578T breast) | growth (NCI/ADR-RES ovarian) [%] | growth (RPMI-8226 leukemia) |
| --- | --- | --- | --- | --- | --- | --- | --- | --- | --- | --- | --- | --- | --- | --- | --- | --- | --- | --- | --- |
| c1ccc2c(c1)oc1cc3c(cc12)nnc1cccn13 | 80.9 | 103% | 64.9% | 122% | 99.8% | 91.1% | 111% | 109% | 108% | 94.6% | 102% | 116% | 107% | 108% | 87.4% | 107% | 108% | 111 |  |
| CCN1CCN(C(=S)SCC(=O)Nc2nc3ccc(OC)cc3s2)CC1 | 101 | 97.6% | 79% | 111% | 110% | 81.8% | 105% |  | 97.2% | 88.3% | 103% | 98.8% | 93.3% | 112% |  | 101% | 106% | 99.6 | 98% |
| CC(C)OC1=C(Cl)C(=O)c2ccccc2C1=O | 103 | 90.5% | 76.7% | 110% | 98.5% | 106% | 112% |  | 39.8% | 9.89% (active) | 75.9% | 101% | 71.9% | 103% | 99.1% | 78% | 81.5% | 87.2 | 24.5% |
| Oc1ccccc1/C=N/Nc1nc2ccccc2s1 | 61.9 | 48.8% | 19.7% |  | 43.1% | 7.12% (active) | 78.3% |  | 41.2% | 43.7% | 57.3% | 91.8% | 19.9% | 57.5% |  | 13.8% | 65.2% | 51.6 | 35.8% |
| FCOC(C(F)(F)F)C(F)(F)F | 107 | 113% | 87% | 91.1% | 104% | 98.5% | 95.3% | 101% | 97.3% | 86.2% | 107% | 103% | 121% | 98% | 111% | 107% | 107% | 106 |  |
| Cc1ccc(S(=O)(=O)N2CCc3ccc(O)c4c3C2CCc2ccccc2-4)cc1 (centres undefined) | 104 | 100% | 67.6% | 111% | 93.4% | 88.3% | 111% | 83% | 77.5% |  | 98.8% | 110% | 106% | 101% | 113% | 99.1% | 106% | 104 |  |
| CN1CCc2c(c3ccccc3c3ccccc23)C1 |  | 42.7% | 42.2% | 60.9% | 25.7% | 56.1% | 62.9% | -38.4% (active) |  | 20.5% | 37.3% | 60% | 82.1% | 63% | 61.4% | 63.7% | 82.4% | 45 |  |
| OC[C@@H](O)[C@@H](O)CO | 107 | 99.6% | 80.5% | 111% | 103% | 93.9% | 101% | 100% |  | 81.7% | 105% | 102% | 101% | 116% | 109% | 106% | 104% | 99.6 | 118% |
| O=C1/C(=C/c2ccccc2F)CNC/C1=C\c1ccccc1F | 22.4 | -51.1% (active) | -89.6% (active) | -4.87% (active) | -48.9% (active) | -52.5% (active) | -38.8% (active) | -36.3% (active) | -32.5% (active) |  | 2.92% (active) | -41.3% (active) | 6.6% (active) | -45.1% (active) | -6.61% (active) | -68.6% (active) | 24.5% | 10.9 | -27.8% (active) |
| CN1CCN(C(=O)OCCOCCOC(=O)N2CCN(C)CC2)CC1 | 100 | 99.9% | 95.8% | 94.5% | 97% | 131% | 93% | 8.24% (active) | 52.7% | 95% | 102% | 104% | 106% | 117% | 132% | 117% | 111% | 96.3 | 81% |
| CC(=O)c1cc(C)c(OC(=O)c2ccccc2)c(C)c1 | 96.5 | 102% | 84.3% |  | 103% | 79.3% | 105% | 85.4% | 93.3% | 82.8% | 103% | 106% | 91.6% | 103% | 123% | 106% | 100% | 97.9 | 80.4% |
| COc1cccc(OC)c1OC(=O)c1ccccc1 | 95.8 | 91.2% | 77.5% | 114% | 107% | 88.4% | 85.6% | 92.7% | 107% | 91.7% | 106% | 107% | 97.4% | 106% | 116% | 123% | 96.6% | 105 | 96.1% |
| O=c1[nH]c(=S)[nH]c(=O)n1Cc1cccc2ccccc12 |  | 101% | 93% |  | 97.7% | 86.9% | 85.4% | 105% | 99.7% | 102% | 99.7% | 107% | 93.4% | 102% | 115% | 113% | 102% | 108 | 106% |
| NC(=S)N/N=C1\c2ccccc2-c2c(F)c(F)c(F)c(F)c21 | 87.3 | 70.6% | 68.9% | 116% | 65.7% | 78.3% | 105% | -28.1% (active) | -18% (active) | 2.57% (active) | 39.6% | 108% | 56.5% | 98.8% | 20.8% | 61.6% | 107% | 10.2 | 67.1% |
| COCCOC1=C(Cl)C(=O)c2ccccc2C1=O | 38.9 | 33.4% | -20.2% (active) | 97.9% | 23.7% |  | 67.6% |  | 21.7% | 0.0172% (active) | 13.2% | 31.6% | -21.6% (active) | 87.5% | 21% | -13.3% (active) | 4.85% (active) | 20.4 | 6.59% (active) |
| Cc1ccc(S(=O)(=O)N2CCc3ccc(O)c4c3C2Cc2cc(Cl)ccc2-4)cc1 (centres undefined) | 99.6 | 91.9% | 48.8% | 69.1% | 57.1% | 56.1% | 47.5% | 94% | 74.4% | 18.9% | 75.4% | 99% | 70.3% | 70% | 57.6% | -3.87% (active) | 62.8% | 42.6 | 93.8% |
| Cc1ccc(S(=O)(=O)N2CCc3ccc(O)c4c3C2Cc2ccc3c(c2-4)OCO3)cc1 (centres undefined) | 49.3 | 39.5% | 30.4% | 32.6% | 44.9% | 32% | 35.6% | -11.9% (active) |  | 14.8% | 31.1% | 45.8% | 45.6% | 7.28% (active) | 41.6% | -47.7% (active) | 47.5% |  | 27.4% |
| COc1c(O)c2c3c(c1OC)-c1ccccc1CC3N(S(=O)(=O)c1ccc(C)cc1)CC2 (centres undefined) | 106 | 50% | 48% | 83.4% | 50% | 51.1% | 88.3% | 1.29% (active) | 30.7% | 9.8% (active) | 53.7% | 79.2% | 71.3% | 48.9% | 65.6% | -10.4% (active) | 63% |  | 90.9% |
